Only some compounds are listed: those with a hit (about 1.7% of all), similar ones and a draw of the others.
mIDH1 inhibitor: blocks human mutant IDH1 R132H enzyme. IDH1-R132H enzyme, NADPH consumption, diaphorase/resazurin fluorescence. Potency, µM (doses to about 76.6 µM), without a hit: at the top dose activity change, negative = inhibition, usual class: inhibitors. 390,000 compounds, 0.093% hits. AID 602179; further: potency means the concentration at half of the fitted maximal effect; on the % scale 0 is the no-effect control and ±100 the full control effect; nearly all actives have a fitted effect of over 65% in size
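IDH1-R132H (0.5 ug/mL) preincubated 30 min with compound, then NADPH (0.016 mM) and alpha-KG (2 mM) added; 80 min at RT, pH 7.5. Remaining NADPH coupled via diaphorase/resazurin to fluorescence (540/590 nm); concentration-response curves normalized to no-enzyme control.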
GLP1R cytotox: cytotoxicity counter-screen for GLP-1 receptor inverse agonists; Potency, µM (titrated, usually from 38.3 µM), for inactives: at the highest dose activity change, negative = inhibition, actives largely listed as inhibitors; 410,000 compounds, 0.13% hits; AID 624418; HEK293 cAMP-luciferase reporter cells, luminescence, 24 h;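 further: loss of luciferase light is scored as toxicity; potency means the concentration at half of the fitted maximal effect; on the % scale 0 is the no-effect control and ±100 the full control effect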
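MLSMR compounds, 24 hr on cells at 37 deg C/5% CO2; luminescence after luciferase reagent (12 min RT). Inhibition counted as the undesired cytotoxic outcome.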
PTHR1 agonist: agonists of human PTHR1 parathyroid hormone receptor. HEK293 GP2 PTHR1 cells, GloSensor cAMP luminescence, 1 h. Q03431. 410,000 compounds, 0.075% hits. Potency, µM (highest dose often 115 µM), without a hit: at the top dose activation, most hits filed as activators; further: potency means the concentration at half of the fitted maximal effect; nearly all actives have a fitted effect of over 55% in size
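HEK-293-derived GP2 cells expressing PTHR1 and a GloSensor cAMP reporter, 3,000/well, plated overnight, given luciferin plus IBMX (each 0.5 mM as added) for 1 h at 37 °C, then compound for 1 h at 37 °C. Luminescence was read after 15 min at room temperature.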
GLP1R inv ag: GLP-1 receptor (human) inverse agonism; 410,000 compounds, 1.6% hits; HEK293 GLP-1R CRE-luciferase, luminescence, 24 h; GLP-1R form is constitutively active; Potency, µM (titrated, usually from 38.3 µM), inactives show top-dose activity change, negative = inhibition, hits mostly inhibitors; further: potency means the concentration at half of the fitted maximal effect; on the % scale 0 is the no-effect control and ±100 the full control effect; nearly all actives have a fitted effect of over 55% in size
Target sequence (P43220 whole entry, looked up): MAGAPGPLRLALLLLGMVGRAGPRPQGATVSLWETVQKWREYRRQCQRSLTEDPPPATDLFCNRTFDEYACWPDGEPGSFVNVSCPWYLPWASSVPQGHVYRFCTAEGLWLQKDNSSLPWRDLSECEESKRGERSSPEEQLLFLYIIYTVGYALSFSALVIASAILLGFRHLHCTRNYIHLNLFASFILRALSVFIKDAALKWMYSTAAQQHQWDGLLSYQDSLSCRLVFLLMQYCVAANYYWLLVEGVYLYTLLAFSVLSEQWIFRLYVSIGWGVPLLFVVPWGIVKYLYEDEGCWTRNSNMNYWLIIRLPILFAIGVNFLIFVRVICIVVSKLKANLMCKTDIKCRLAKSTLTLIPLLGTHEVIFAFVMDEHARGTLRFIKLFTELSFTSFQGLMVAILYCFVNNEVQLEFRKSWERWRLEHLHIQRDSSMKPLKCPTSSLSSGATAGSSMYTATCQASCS
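Cells are plated, allowed 12 hours at 37 deg C, then treated with compounds for 24 hr before luciferase detection reagent is added and luminescence is read after 12 min at room temperature. The HEK293 line carries constitutively active GLP-1R with a cAMP-responsive reporter.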
GLP-1R agonist: GLP-1 receptor (human) agonism; P43220; HEK293 GLP-1R CRE-luciferase, luminescence, 4-6 h; cells express a hypersensitive GLP-1R form; Potency, µM (series often up to 45.6 µM), without a hit: at the highest dose activation, most hits filed as activators; 380,000 compounds, 0.007% hits; AID 624172; further: potency means the concentration at half of the fitted maximal effect; % of control where 0% means no effect
LDHA block: LDHA (human) enzyme inhibition; P00338; purified LDHA, NADH/diaphorase-resazurin fluorescence; active compounds read low; activity change, % (values are at about 110 or 230 µM); 480,000 compounds, 0.15% hits; AID 1347041; in the data active means activity change below about -30%; inconclusive means mostly about -25% to -30%;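 further: plate controls were DMSO wells for no effect and wells without enzyme for full effect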
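LDH5 2 nM; NADH 0.06 mM, pyruvate 0.2 mM; 200 mM Tris pH 7.4, EDTA, Tween-20; 5 min RT. Detection: diaphorase 0.133 mg/mL + resazurin 37 µM, fluorescence ex540/em590 at 0 and 20 min; normalized to enzyme-free and DMSO wells.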
Numbers without * were called inactive; i = inactive; ? = inconclusive; . = no result given; [ ] = dose if it differs, or a comment. Unless noted, the call rests on the fitted dose curve; in most records, active means well fitted curve in the direction sought with a large enough effect; inconclusive means small, poorly fitted or top-dose-only effect, or another doubt; inactive means no such curve, though single readings can be large; an effect the other way counts as inactive or inconclusive.

SMILES	mIDH1 inhibitor	GLP1R cytotox	PTHR1 agonist	GLP1R inv ag	GLP-1R agonist	LDHA block
CC1C(=O)N(Cc2cn(Cc3ccco3)nn2)CCS(=O)(=O)N1Cc1ccc(-c2ccccc2)cc1 (stereo unspecified)	-1%	-2%	-24%	-15%	1%	-1
CC(=O)Nc1cccc(NC(=O)CC2CC3CCC2C3)c1 (stereo unspecified)	.	.	.	.	.	9
Oc1ccc(-c2nc(-c3ccc(Br)s3)cs2)cc1	.	.	.	.	.	-3
CCC(CC)NC(=O)COC(=O)CCS(=O)(=O)c1ccc(C)cc1	.	.	.	.	.	8
Cc1ccc(Cn2c(C(C)Nc3nc(-c4ccc(F)cc4)cs3)nc3cc(C(F)(F)F)ccc32)cc1 (stereo unspecified)	3%	-14%	-8%	10µM*	0%	0
Cc1cccc(C(=O)Oc2ccc(/C=N/NC(=O)c3cc(O)cc(O)c3)cc2)c1	3%	-12%	-43%	10µM*	-34%	0
COc1ccccc1CN1C2CCCC1CC(NC(=O)/C=C/c1ccccc1)C2 (stereo unspecified)	0%	?	i	10µM*	-1%	-10
COC(=O)c1cc2c3ccccc3n(C)c2s1	.	.	.	.	.	-2
O=C(Cn1cc(Br)c(=O)[nH]c1=O)N1CCSCC1	.	.	.	.	.	4
O=C(NC(=S)Nc1ccc(Oc2ccc(Cl)cc2)cc1)c1ccccc1	7%	?	-18%[57.5 µM]	13µM*	-6%	-8
Cc1cc(S(=O)(=O)NC[C@H]2O[C@@H](n3cnc4c(N)ncnc43)[C@H](O)[C@@H]2O)c(C)s1	-4%	11%	4%	?	2%	-8
CCN(c1ccccc1)S(=O)(=O)c1cc(C(=O)Nc2ccc(F)c(F)c2)ccc1F	-7%	?	-49%	1.4µM*	-2%	-3
CS(=O)(=O)N1CCCCC1C(=O)NC1CCCCCCC1 (stereo unspecified)	.	.	.	.	.	0
C/C(=N/NC(=O)c1ccc(C(C)(C)C)cc1)c1ccccn1	0%	?	-21%	2.5µM*	?	-4
CCN1CCN(c2oc(-c3ccc(S(=O)(=O)N4CCOCC4)cc3)nc2C#N)CC1	.	.	.	.	.	3
CC(Oc1ccccc1)C(=O)Nc1nnc2n1CCS2 (stereo unspecified)	6%	4%	32µM*	24%	.	4
CCOc1ccc(C(=O)NC(C)c2cc(C)ccc2C)cc1OC (stereo unspecified)	.	.	.	.	.	1
CC(=O)NC1=C(Nc2ccc(N(C)C)cc2)C(=O)c2ccccc2C1=O	14%	?	i	4µM*	-1%	8
COc1ccccc1NCC(=O)c1ccc(Cl)cc1	46µM*	11%	-3%	9%	1%	2
O=C(O)c1ccc(CS(=O)(=O)c2ccccc2)cc1	.	.	.	.	.	0
COCCNC(=O)C(=O)N1CCN(c2nc(-c3ccccc3)c3c(c2C#N)CCCC3)CC1	.	.	.	.	.	1
CCc1ccc(OCCCOc2ccc(Cl)cc2/C=N/NC(=O)c2ccccc2)cc1	.	.	.	.	.	-23
Cc1cccc(NC(=S)N=Nc2c(O)[nH]c3ccccc23)c1	-4%	10µM*	-24%	10µM*	-1%	-5
O=C(CCl)N1N=C(c2ccco2)CC1c1ccco1 (stereo unspecified)	-4%	?	-9%	2.2µM*	1%	15
CCC(C)NC(=O)[C@H](CSCc1ccccc1)N1Cc2ccccc2C1=O (stereo partly specified)	3%	-2%	-4%	11µM*	-6%	6
SMILES	mIDH1 inhibitor	GLP1R cytotox	PTHR1 agonist	GLP1R inv ag	GLP-1R agonist	LDHA block
CC(C)n1ncc2c(C(=O)O)cc(C3CC3)nc21	10%	-10%	i	1%	-7%	-2
CCN(CC)CCCNCc1ccccc1	.	.	.	.	.	9
Cc1cccc(NC(c2ccccc2F)c2ccc3ccc(C)nc3c2O)n1 (stereo unspecified)	-5%	0%	i	10%	.	1
O=C(Nc1sc2c(c1C(=O)NCc1cccnc1)CCCC2)c1ccco1	0%	2%	?	0%	19%	7
CC(=O)Nc1csc2ccccc12	12%	4%	i	-12%	-2%	1
c1ccc(CN2CCN(c3nc(-c4ccccc4)nc4ccccc34)CC2)cc1	-1%	5%	i	3.5µM*	0%	-5
CCCCCC(=O)N1C[C@H](n2cc(COC(=O)c3ccccc3)nn2)[C@@H](O)C[C@@H]1c1ccc(C)cc1	4%	-14%	-52%	10µM*	-4%	6
Cc1nn(C(C)C(=O)NCc2ccco2)c(C)c1[N+](=O)[O-] (stereo unspecified)	2%	9%	i	5%	2%	-1
CN1CCN(CC(=O)NN(Cc2ccccc2)c2ccccc2)CC1	3%	-3%	i	5%	4%	-44*
COc1nc2ccccc2nc1N1CCC(C(=O)Nc2ccc(C(N)=O)cc2)CC1	.	.	.	.	.	2
Oc1ccccc1-c1cc(-c2ccco2)[nH]n1	23%	-8%	-9%[57.5 µM]	-18%	-9%	13
O=C(NC1CCCC(C(F)(F)F)C1)c1ccccn1 (stereo unspecified)	.	.	.	.	.	3
CCCCOc1ccc(C(=O)NCC(=O)N2CC(C)CC(C)C2)cc1 (stereo unspecified)	14%	-1%	i	11µM*	-1%	-2
CC(C)(C)c1ccc(C(=O)NCC(c2cccs2)S(=O)(=O)c2ccccc2)cc1 (stereo unspecified)	-1%	1%	i	2.8µM*	.	2
Fc1ccc(N/N=C/c2ccc(F)c(F)c2)c(F)c1	.	.	.	.	.	6
CC(C)n1c(NCc2cc(Cl)ccc2O)nc2ccccc21	-1%	13%	-26%	10µM*	16%	-1
COc1cccc(OCc2cc(C(=O)N(Cc3ccccc3)CC3CC3)no2)c1	0%	-4%	-29%	8.9µM*	9%	1
CCC(C)Sc1cccc(-c2nc3ccc(C)cn3c2NC2CCCCC2)c1 (stereo unspecified)	10%	-22%	-87%	11µM*	15%	1
CCCC(C)NC(=O)COC(=O)CCS(=O)(=O)c1ccc(C)cc1 (stereo unspecified)	.	.	.	.	.	-31*
CC(NC(=O)c1cc(-c2ccncc2)nc2ccccc12)c1cccs1 (stereo unspecified)	.	.	.	.	.	-8
O=C(CCn1cnc2onc(-c3ccc(F)cc3)c2c1=O)Nc1ccc(F)c(Cl)c1	.	-10%	-22%	13µM*	.	-1
COc1ccc(CN2CCN(C(c3ccc(F)cc3)c3ccc(F)cc3)CC2)c(OC)c1OC	6%	?	-20%	10µM*	-5%	-3
Cc1oc(C)c(C(=O)OCc2ccc(C#N)cc2)c1C	.	.	.	.	.	13
